# According to PubChem BioAssay AID1851 (National Center for Advancing Translational Sciences (NCATS), 2009):
# The campaign covered roughly 16,000 compounds. About 5,800 (36%) were called active. Not shown: some 23% with an inconclusive outcome. The list shows a part of the results. A number with no mark means an inactive call. Calls come from the whole dose curve; as a rule, active = well fitted curve in the direction sought with a large enough effect; inconclusive = small, poorly fitted or top-dose-only effect, or effect the other way; inactive = no such curve, though single readings can be large or run the other way.
# Biological target: Cytochrome P450 2C19 (Homo sapiens) (UniProt P33261)
# Sequence (P33261 whole entry, looked up): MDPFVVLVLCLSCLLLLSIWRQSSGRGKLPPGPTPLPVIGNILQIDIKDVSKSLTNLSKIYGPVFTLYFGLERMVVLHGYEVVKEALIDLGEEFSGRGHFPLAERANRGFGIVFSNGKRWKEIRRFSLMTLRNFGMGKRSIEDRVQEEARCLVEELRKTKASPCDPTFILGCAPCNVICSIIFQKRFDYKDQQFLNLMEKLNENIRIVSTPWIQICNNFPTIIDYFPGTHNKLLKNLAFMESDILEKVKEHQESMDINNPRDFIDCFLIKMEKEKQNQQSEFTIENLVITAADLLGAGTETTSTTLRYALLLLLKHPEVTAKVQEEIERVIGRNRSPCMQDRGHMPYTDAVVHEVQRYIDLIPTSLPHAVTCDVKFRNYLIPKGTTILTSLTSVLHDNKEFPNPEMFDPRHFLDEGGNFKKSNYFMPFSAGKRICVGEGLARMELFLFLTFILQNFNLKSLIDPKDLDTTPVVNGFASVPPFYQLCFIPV
# Experiment: Cytochrome panel assay with activity outcomes
# Details: recombinant CYP, pro-luciferin dealkylation, luminescence, p450-cyp2c19; series mostly up to 57.1 µM; activity, negative = inhibition: at the top concentration
# % is set by controls: 0 for no effect and ±100 for the full control effect.
Compound,"activity, negative = inhibition",AC50
Cc1ccccc1Cn1c(Cc2ccccc2)nc2ccccc21,–,2 µM (active)
CCN(CC)CCN1C(=O)c2cccc3cc(N)cc(c23)C1=O,44.4% [at 11.4 µM],–
O=C(O)c1ccccc1C(=O)Nc1cc2c(cc1Br)-c1ccccc1C2=O,-19.4% [at 11.4 µM],–
C=CCSc1nc2ccccc2c(=O)n1Cc1ccco1,–,1 µM (active)
CN(C)c1ccc(-c2cc(N(C)Cc3ccco3)ncn2)cc1,–,10 µM (active)
COc1cccc(-c2nccc(NCc3cccc(C)c3)n2)c1,–,6.31 µM (active)
C/C(CCN1CCCc2nc(C)c(C)cc21)=N\OC[C@@H](O)[C@@H]1O[C@@H]2OC(C)(C)O[C@@H]2[C@H]1O,-36.9% [at 11.4 µM],–
COn1c(-c2ccccc2)nc2c1CCc1nonc1-2,–,15.8 µM (active)
NCCCC(=O)O,-39.8%,–
CC(NC(=O)Cn1cnc([N+](=O)[O-])n1)c1ccccc1 (stereo not given),–,39.8 µM (active)
CCCCN(C(=S)Nc1ccccc1)C1CCS(=O)(=O)C1 (stereo not given),-28.8%,–
CN(C)/C(CN1CCN(C=O)CC1)=C1\N=C(c2ccccc2)OC1=O,-17%,–
NC(N)=Nc1nc2ccc([N+](=O)[O-])cc2[nH]1,-5.76% [at 11.4 µM],–
Cc1ccccc1-c1cncnc1NCc1cccnc1,–,0.398 µM (active)
COc1ccc2[nH]cc(CCNc3ncncc3-c3ccccc3Cl)c2c1,–,0.0631 µM (active)
Cn1c(=O)c(-c2cccs2)nc2cnc(N3CCNCC3)nc21,-20.8%,–
CCCn1c(=O)c2[nH]c(C3CCCC3)nc2n(CCC)c1=O,-41.7%,–
Cc1cc2ccccc2c(=O)n1CC(=O)NCC(=O)N1CCCC1,-15.6%,–
CCOC(=O)c1c(C)nc2c(c1-c1ccccc1)C(=O)CC(C)(C)C2,–,7.08 µM (active)
COc1ccc(-c2nc(N)c3ncn([C@H]4O[C@@H](CO)[C@@H](O)[C@@H]4O)c3n2)cc1,31.6% [at 11.4 µM],–

Compound,"activity, negative = inhibition",AC50
O=S(=O)(/N=C(/Nc1ccc(F)cc1F)c1ccc(Cl)cc1)c1ccccc1,-10.4%,–
COc1ncc2nc(-c3ccc(Cl)cc3)c(=O)n(C)c2n1,0.0431%,–
Cc1cc(C)nc(NC(=O)/C=C/c2ccc(Cl)cc2Cl)c1,–,15.8 µM (active)
CCn1cc(C(=O)N/N=C(/C)c2ccc(F)cc2)c(=O)c2cc(F)c(N3CCCC3)cc21,–,4.47 µM (active)
O=C(Nc1cccc(F)c1)N1CCC2(CC1)CCN(C(=O)c1cnccn1)CC2,5.51%,–
[O-][N+]1(CC[N+]2([O-])CCCCC2)CCCCC1,25.1% [at 11.4 µM],–
CC1CCN(CC[C@@H]2CCCN2S(=O)(=O)c2cccc(O)c2)CC1,15.1%,–
CCCCNC(=O)C1C2C=CC3(CN(Cc4ccccc4Cl)C(=O)C13)O2 (stereo not given),–,20 µM (active)
Cn1cc(C(=O)c2ccc(Cl)cc2Cl)cc1C(=O)O,-2.68%,–
C[C@@H]1C[C@@H]2[C@H]3CCC4=CC(=O)C=C[C@]4(C)[C@]3(Cl)[C@@H](O)C[C@@]2(C)[C@@]1(O)C(=O)CO,15.2%,–
O=C(CCc1nc2ccccc2c(=O)[nH]1)OCC(=O)N1CCN(S(=O)(=O)c2ccccc2)CC1,–,inactive
COc1ccc(-c2ccc(=O)n(CC(=O)Nc3nnc(C(C)C)s3)n2)cc1OC,-29.9%,–
O=C(NNC(=O)c1cc(-c2ccc(Cl)c(Cl)c2)nc2ccccc12)Nc1ccccc1,–,4.47 µM (active)
CCc1ccc(N2CC(C(=O)NC3=NCCS3)CC2=O)cc1 (stereo not given),–,15.8 µM (active)
O=C1CC(N2CCOCC2)C(=O)N1c1cccc(Cl)c1 (stereo not given),–,8.91 µM (active)
COc1ccccc1C1CC(c2c(-c3ccccc3)c3cc(Cl)ccc3[nH]c2=O)=NN1S(C)(=O)=O (stereo not given),–,3.16 µM (active)
CC(C)C(=O)Nc1cc2c(cc1C(=O)c1ccccc1)OCCO2,-89.4%,–
Cc1c(Cl)c([N+](=O)[O-])nn1Cc1ccc(C(=O)N/N=C\c2cccc(Br)c2)o1,–,1.12 µM (active)
COC(=O)[C@@]1(Cc2ccc(OC)cc2)[C@H]2c3cc(C(=O)N4CCCC4)n(CCn4cc([N+](=O)[O-])nc4C)c3C[C@H]2CN1C(=O)c1ccccc1,-20%,–
Cc1cccc(NC(=O)Cn2cccc2)c1,–,15.8 µM (active)

Compound,"activity, negative = inhibition",AC50
O=C(N1CCOCC1)N1CCN(c2ccccc2)CC1,–,14.1 µM (active)
CN(Cc1ccco1)c1ncncc1-c1ccccc1Cl,–,0.794 µM (active)
O=C(Nc1cccc(F)c1)/C(=C\c1ccco1)NC(=O)c1cccs1,–,14.1 µM (active)
CCNc1ncc2nc(-c3ccccc3)c(=O)n(C3CC3)c2n1,-28.2%,–
Cc1ccc(C(c2ccc(C)o2)c2cccc([N+](=O)[O-])c2O)o1,–,3.55 µM (active)
Cc1c(NC(=O)/C=C/c2cn(-c3ccccc3)nc2-c2ccc(F)cc2)c(=O)n(-c2ccccc2)n1C,-63.8%,–
CC1(C)C(=O)N(CCN2CCC(C(=O)c3ccc(F)cc3)CC2)c2ccccc21,–,inactive
O=C(c1cnccn1)N1CCC2(CC1)CCN(c1ncccn1)CC2,-1.14%,–
COC(=O)C/C=C\[C@@H](C)[C@@H](/C=N\OC[C@@H](O)[C@H]1O[C@H]2OC(C)(C)O[C@H]2[C@@H]1O)OC,-19.4% [at 11.4 µM],–
Nc1ncnc2c1ncn2CCCCC(=O)O,24.1% [at 11.4 µM],–
CC(=O)/C(=N\N=C(N)N)c1ccccc1,102% [at 11.4 µM],–
O=c1oc2ccccc2cc1-c1csc(NN=C2CCCCC2)n1,–,1.58 µM (active)
CCCCOC(=O)c1cc2c(cn1)[nH]c1ccccc12,–,5.01 µM (active)
CC(C)(C)n1ncc2c(=O)n(CC(=O)NCc3ccccc3Cl)cnc21,–,14.1 µM (active)
CC(=O)Nc1nc(NC(C)=O)c2[nH]c(CO)nc2n1,4.22% [at 11.4 µM],–
CC(=O)N1CCC2(CC1)CN(C(c1ccccc1)c1ccccc1)C2,16.5%,–
COc1ccc(CNc2ccnc(-c3cccc(NS(C)(=O)=O)c3)n2)c(OC)c1,–,15.8 µM (active)
Cc1ccc2[nH]c3c(N4CCc5ccccc5C4)ncnc3c2c1,–,1.58 µM (active)
COC(=O)[C@@]1(Cc2ccccc2)[C@H]2c3cc(C(=O)N(C)C)n(Cc4c(CO)[nH]cc(C)c4=O)c3C[C@H]2CN1C(=O)c1ccccc1,–,3.16 µM (active)
Cc1ccccc1-c1nc(-c2ccc(NC(=O)c3cccs3)cc2)no1,–,2.82 µM (active)
